Data: PubChem BioAssay AID1626 (SRMLSC, 2009)
The whole screen tested about 220,000 compounds, of which about 2,000 (0.91%) were called active. About 2% were inconclusive and are not listed. No stated cut-off is given here; in the data, inconclusive means inhibition above about 80% without an active follow-up result; inactive means below that; test concentration not stated here. A selection follows. Measured potencies and affinities stand elsewhere.

Assay: M. tuberculosis H37Rv growth inhibitors, H37Rv strain (AID 1626);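 further: bacteria incubated seven days before Alamar blue readout; 0% = bacteria only wells and 100% = bacteria with antibiotic wells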
Settings: stronger effect = higher value, concentration not given here

Row | SMILES | inhibition
1 | COC(=O)C1C2c3ccccc3OC1(C)N=c1s/c(=C/c3cnn(C)c3)c(=O)n12 (stereo not given) | 58.3% (inactive)
2 | COC(=O)C1C2c3ccccc3OC1(C)N=c1s/c(=C/c3cn(C)nc3C)c(=O)n12 (stereo not given) | -3.65% (inactive)
3 | Cc1c(C)[n+](=O)c2c(n1[O-])C(Br)CCC2Br (stereo not given) | 0.09% (inactive)
4 | COC(=O)c1cccc(NC(N)=S)c1 | 2.04% (inactive)
5 | NC(=O)Oc1cccc(OC(N)=O)c1 | -7.05% (inactive)
6 | C#CCOc1ccc(Br)cc1/C=N/O | 7.55% (inactive)
7 | O=C(NCc1cccs1)c1cc(-c2ccncc2)nc2ccc(Br)cc12 | 71.8% (inactive)
8 | Cc1cc(N)n2ncc(-c3cccc(Br)c3)c2n1 | 22.8% (inactive)
9 | O=C(O)CSC1c2ccccc2C(=O)N1c1ccccc1 (stereo not given) | -1.63% (inactive)
10 | CC(C)CNC(=O)Cn1c(=O)c2c(ncn2CC(C)C)n(Cc2ccccc2)c1=O | 7.42% (inactive)
11 | Cc1ccc(NC(=S)NNC(=O)c2ccco2)cc1 | 7.01% (inactive)
12 | O=C(Nc1ncc(Cc2cccc([N+](=O)[O-])c2)s1)c1ccco1 | 1.37% (inactive)
13 | O=C(Nc1ncc(Cc2ccccc2Cl)s1)c1ccc(-c2cccc([N+](=O)[O-])c2)o1 | -0.67% (inactive)
14 | COC(=O)c1ccc(OCC(O)CN2C(=O)NC(C)(C)C2=O)cc1 (stereo not given) | -2.31% (inactive)
15 | CN(C)C(CNC(=O)c1cc(S(=O)(=O)N(C)c2ccccc2)ccc1Cl)c1cccs1 (stereo not given) | -3.17% (inactive)
16 | Cc1occc1C(=O)N/N=C/C1=C(N2CCOCC2)C(=C\c2ccc(Cl)cc2)/CC1 | -4.7% (inactive)
17 | O=C(NCc1cccnc1)c1ccc(COc2ccccc2Br)cc1 | 12% (inactive)
18 | O=C(NCCC(=O)N1CCOCCOCCOCCOCC1)OCc1ccccc1 | -3.39% (inactive)
19 | CCOC(=O)N1CCN(C(=O)c2ccc3nc4ccc(Cl)cc4c(=O)n3c2)CC1 | 2.6% (inactive)
20 | NS(=O)(=O)c1ccc(CNC(=O)c2cc(-c3ccccn3)nc3ccc(Cl)cc23)cc1 | 8.36% (inactive)

Row | SMILES | inhibition
21 | CCNC(=O)CN1C(=O)NC(Cc2ccccc2)(Cc2ccccc2)C1=O | -0.94% (inactive)
22 | COc1ccc(NC(=O)Nc2ccc(F)cc2F)cc1 | 10.7% (inactive)
23 | COc1ccc(CN2C(=O)CS/C2=N/N=C/c2ccccc2)cc1 | -0.88% (inactive)
24 | CCNC(=S)N(Cc1c(C)noc1C)c1ccccc1 | -11.8% (inactive)
25 | CCOc1cc(/C=N/NC(=O)CSc2nncn2C)ccc1OCc1cccc(C)c1 | 5.11% (inactive)
26 | COc1ccccc1C1C2=C(N=c3s/c(=C/c4cccc(OCC(=O)O)c4)c(=O)n31)c1ccccc1CC2 (stereo not given) | -4.54% (inactive)
27 | COc1ccc(/C=c2/sc3n(c2=O)C(c2ccccc2OC)C2=C(N=3)c3ccccc3CC2)cc1O (stereo not given) | 16.2% (inactive)
28 | COc1cccc(C2C3=C(N=c4s/c(=C\c5ccc(O)cc5)c(=O)n42)c2ccccc2CC3)c1OC (stereo not given) | 6.52% (inactive)
29 | COc1cccc(C2C3=C(N=c4s/c(=C\c5ccccc5O)c(=O)n42)c2ccccc2CC3)c1OC (stereo not given) | 5.15% (inactive)
30 | CCOc1ccc(NC(=O)Nc2ccc(Br)cn2)cc1 | 0.855% (inactive)
31 | CCOC(=O)N1CCN(C(=O)c2ccccc2NC(=O)c2ccc(F)cc2)CC1 | 22.6% (inactive)
32 | COc1ccc(C2/C=C\CN(C(=O)Oc3ccccc3)CC(=O)N2Cc2ccc(F)cc2)cc1 (stereo not given) | 0.77% (inactive)
33 | CC(NC(=O)Cn1c(NCCO)nc2ccccc21)C1CC2CCC1C2 (stereo not given) | -0.5% (inactive)
34 | O=C1C(NS(=O)(=O)c2cccs2)=C(N2CCN(c3ccccc3)CC2)C(=O)c2ccccc21 | 6.53% (inactive)
35 | O=C1C(NS(=O)(=O)c2cccs2)=C(N2CCN(c3cccc(Cl)c3)CC2)C(=O)c2ccccc21 | 72.6% (inactive)
36 | COc1ccccc1N1C(=O)C2CC=CC(C)C2C1=O (stereo not given) | -9.33% (inactive)
37 | Cc1sc2nc(CN3CCOCC3)nc(N3CCOCC3)c2c1C | -5.18% (inactive)
38 | Cc1sc2nc(CN3CCOCC3)nc(Cl)c2c1C | 1.93% (inactive)
39 | COC(=O)C1(C(F)(F)F)N=C2Sc3ccccc3N2C(N2CCOCC2)=N1 (stereo not given) | -2.56% (inactive)
40 | N#Cc1ccc(-c2ccc(OCC(=O)NCCc3ccccc3)cc2)cc1 | 7.81% (inactive)

Row | SMILES | inhibition
41 | COc1ccc(CCNC(=O)COc2ccc(-c3ccc(C#N)cc3)cc2)cc1 | -19.4% (inactive)
42 | CN(C)c1ccc(NC(=O)N2CCOCC2)cc1 | -3.81% (inactive)
43 | N#Cc1c(NC(=O)CN2C(=O)c3ccccc3C2=O)oc(-c2ccccc2)c1-c1ccccc1 | -4.11% (inactive)
44 | Cc1[nH]c2ccccc2c1C(=O)C(=O)NCC1CCCO1 (stereo not given) | 7.05% (inactive)
45 | Cc1ccc(-c2csc(-c3ccncc3)n2)cc1 | -6.57% (inactive)
46 | CCCOc1ccc(-c2nc(-c3ccc(N)cc3)cs2)cc1 | 1.99% (inactive)
47 | Brc1ccc(-c2csc(Nc3nc(-c4ccc(Br)cc4)cs3)n2)cc1 | 7.47% (inactive)
48 | Brc1ccc(-c2csc(-c3ccncc3)n2)cc1 | 40.3% (inactive)
49 | Cc1nc(N2CCN(c3ccccc3)CC2)[nH]c(=O)c1CCC(C)C | 6.58% (inactive)
50 | Nc1nc(SCC(=O)N2CCCc3ccccc32)n(-c2ccccc2)n1 | -0.56% (inactive)
51 | CCC1S/C(=N\S(=O)(=O)c2cccs2)N(C2CCCCC2)C1=O (stereo not given) | -5.04% (inactive)
52 | CC1(C)Cc2c(sc(NC(=O)Cc3ccccc3)c2C#N)CO1 | -0.57% (inactive)
53 | O=C(NC1CCCCC1)N(Cc1nc2ccccc2c(=O)[nH]1)C1CCCCC1 | 12.6% (inactive)
54 | Cc1ccc(Oc2nc(CN3CCOCC3)nc3sc4c(c23)CCC(C)C4)cc1C (stereo not given) | 40.8% (inactive)
55 | Cc1cccc(Oc2nc(CN3CCOCC3)nc3sc4c(c23)CCCC4)c1 | 14% (inactive)
56 | O=C(Nc1ccc2c3c(cccc13)CC2)c1cccc([N+](=O)[O-])c1 | 2.05% (inactive)
57 | O=C(/C=C/c1ccccc1Cl)NCc1ccccc1 | -0.07% (inactive)
58 | COC(=O)[C@H](CC(C)C)NC(=O)NCc1ccc(Cl)cc1 | -2% (inactive)
59 | CCC(CC)NC(=O)/C=C/c1ccccc1Cl | -14.3% (inactive)
60 | CC(Cc1ccccc1)NC(=O)/C=C/c1ccc(Cl)cc1 (stereo not given) | -0.45% (inactive)
